The results in this text go back to ChEMBL document CHEMBL3988442, “University of Dundee, Small-Polar-MMV Screening Library” (2021).

Entries with a potency or affinity are not part of this list.

In the first assay the target is Protein translocase subunit SecA (Escherichia coli (strain K12)) (UniProt P10408). Kind of assay: Assay to Identify E. coli SecA ATPase Inhibitors. It is filed as functional. Also noted: scale not given: direction of the effect not stated beside the values. The following applies: 30 µM.
Chain of Protein translocase subunit SecA (Escherichia coli (strain K12)) (P10408 whole entry): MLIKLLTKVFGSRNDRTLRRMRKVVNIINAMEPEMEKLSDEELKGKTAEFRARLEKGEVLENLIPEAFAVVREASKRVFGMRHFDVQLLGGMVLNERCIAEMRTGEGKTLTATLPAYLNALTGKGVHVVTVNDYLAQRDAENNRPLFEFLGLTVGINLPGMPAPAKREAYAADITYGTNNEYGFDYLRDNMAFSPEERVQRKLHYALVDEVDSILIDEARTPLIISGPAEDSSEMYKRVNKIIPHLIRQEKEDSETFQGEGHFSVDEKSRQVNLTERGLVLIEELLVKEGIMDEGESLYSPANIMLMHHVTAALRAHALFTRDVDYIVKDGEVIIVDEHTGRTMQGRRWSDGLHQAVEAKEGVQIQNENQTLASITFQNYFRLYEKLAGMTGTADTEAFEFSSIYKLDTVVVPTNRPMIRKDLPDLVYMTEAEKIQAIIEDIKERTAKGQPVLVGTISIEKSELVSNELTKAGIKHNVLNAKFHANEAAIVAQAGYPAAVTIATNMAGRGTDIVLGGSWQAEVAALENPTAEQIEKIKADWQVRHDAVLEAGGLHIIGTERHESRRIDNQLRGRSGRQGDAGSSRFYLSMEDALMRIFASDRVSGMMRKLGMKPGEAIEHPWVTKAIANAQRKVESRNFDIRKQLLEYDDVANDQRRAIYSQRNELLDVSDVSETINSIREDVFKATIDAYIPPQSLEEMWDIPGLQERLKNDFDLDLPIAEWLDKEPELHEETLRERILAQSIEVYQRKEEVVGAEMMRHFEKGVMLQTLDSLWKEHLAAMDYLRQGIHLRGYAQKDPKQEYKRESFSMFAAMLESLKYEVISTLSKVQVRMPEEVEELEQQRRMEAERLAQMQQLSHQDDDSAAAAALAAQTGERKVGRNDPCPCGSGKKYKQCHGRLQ
As to `COCCCNC(=O)CN1CCCC1c1c(C)nn(C)c1Cl` (centres undefined), the Percent Effect was -8%.

Regarding `Cc1ccccc1CN1CCN(CC(=O)Nc2cccnc2)CC1`, the Percent Effect was -3.14%.

With `CS(=O)(=O)N1CCOCC2(CN(Cc3ccsc3)CCO2)C1` (centres undefined), the Percent Effect was -4.51%.

Regarding `c1cncc(COCc2nnc3n2CCN(Cc2ccoc2)C3)c1`, the Percent Effect is -1.23%.

Regarding `CCN1C(=O)CCC12CCCN(Cc1nccs1)CC2` (centres undefined), the Percent Effect is -5.45%.

On to `O=C(Nc1cnn(CCN2CCOCC2)c1)c1cc(F)ccc1F`, for which the Percent Effect is -1.54%.

As to `O=C(N[C@@H]1CN(Cc2ccc3c(c2)OCO3)[C@@H]2CCCO[C@@H]21)C1CC1`, the Percent Effect was -7.03%.

Consider `Cc1noc(Cl)c1CCC(=O)N1CCC(CC(N)=O)CC1`, for which the Percent Effect is -6.39%.

Take `c1ncn(CC2CCCCN2Cc2noc(C3CC3)n2)n1` (centres undefined): the Percent Effect is -0.132%.

In the case of `Cc1ccc(CNS(=O)(=O)CC2=NC(=O)n3cccc3C2=O)cc1`, the Percent Effect came out at 0.952%.

With `Cn1cc(CN2CCn3cc(CNC(=O)C4CCC4)nc3C2)cn1`, the Percent Effect was -3.67%.

Take `CCNC(c1cccnc1)c1cc(C)cc(C)c1` (centres undefined): the Percent Effect was -3.46%.

Turning to `Cc1nc(N2CC[C@@H](NC(=O)c3cnccn3)[C@H](O)C2)c2ccsc2n1`, the Percent Effect came to 0.273%.

As for `CC(C)C(C(=O)N1CCN(Cc2ccncc2)CC1)n1cncn1` (centres undefined), the Percent Effect was -4.08%.

Turning to `CC1c2ncc(Cn3cncn3)n2CCN1C(=O)C1CCOCC1` (centres undefined), the Percent Effect was -4.07%.

On to `Cc1cnn(CCNCC(O)COc2ccc(C#N)cc2)c1` (centres undefined), for which the Percent Effect was -4.77%.

In the case of `O=C(CCc1nccs1)N1CCN(c2cccnn2)CC1`, the Percent Effect was -4.08%.

Turning to `CC(O)CN(CC(=O)NC(=O)NCC(F)(F)F)c1ccccc1` (centres undefined), the Percent Effect was -4.64%.

In the case of `Cn1nccc1C(=O)N1CCOC(Cc2cccc(C(F)(F)F)c2)C1` (centres undefined), the Percent Effect is -6%.

As to `COC(=O)C(C)(C)NC(=O)C1CC(=O)N(C)C1` (centres undefined), the Percent Effect is -1.38%.

A further assay deals with T1, Ubiquitin-activating enzyme e1, putative (Leishmania donovani (strain BPK282A1)) (UniProt E9BSI1).
T1 sequence (whole entry): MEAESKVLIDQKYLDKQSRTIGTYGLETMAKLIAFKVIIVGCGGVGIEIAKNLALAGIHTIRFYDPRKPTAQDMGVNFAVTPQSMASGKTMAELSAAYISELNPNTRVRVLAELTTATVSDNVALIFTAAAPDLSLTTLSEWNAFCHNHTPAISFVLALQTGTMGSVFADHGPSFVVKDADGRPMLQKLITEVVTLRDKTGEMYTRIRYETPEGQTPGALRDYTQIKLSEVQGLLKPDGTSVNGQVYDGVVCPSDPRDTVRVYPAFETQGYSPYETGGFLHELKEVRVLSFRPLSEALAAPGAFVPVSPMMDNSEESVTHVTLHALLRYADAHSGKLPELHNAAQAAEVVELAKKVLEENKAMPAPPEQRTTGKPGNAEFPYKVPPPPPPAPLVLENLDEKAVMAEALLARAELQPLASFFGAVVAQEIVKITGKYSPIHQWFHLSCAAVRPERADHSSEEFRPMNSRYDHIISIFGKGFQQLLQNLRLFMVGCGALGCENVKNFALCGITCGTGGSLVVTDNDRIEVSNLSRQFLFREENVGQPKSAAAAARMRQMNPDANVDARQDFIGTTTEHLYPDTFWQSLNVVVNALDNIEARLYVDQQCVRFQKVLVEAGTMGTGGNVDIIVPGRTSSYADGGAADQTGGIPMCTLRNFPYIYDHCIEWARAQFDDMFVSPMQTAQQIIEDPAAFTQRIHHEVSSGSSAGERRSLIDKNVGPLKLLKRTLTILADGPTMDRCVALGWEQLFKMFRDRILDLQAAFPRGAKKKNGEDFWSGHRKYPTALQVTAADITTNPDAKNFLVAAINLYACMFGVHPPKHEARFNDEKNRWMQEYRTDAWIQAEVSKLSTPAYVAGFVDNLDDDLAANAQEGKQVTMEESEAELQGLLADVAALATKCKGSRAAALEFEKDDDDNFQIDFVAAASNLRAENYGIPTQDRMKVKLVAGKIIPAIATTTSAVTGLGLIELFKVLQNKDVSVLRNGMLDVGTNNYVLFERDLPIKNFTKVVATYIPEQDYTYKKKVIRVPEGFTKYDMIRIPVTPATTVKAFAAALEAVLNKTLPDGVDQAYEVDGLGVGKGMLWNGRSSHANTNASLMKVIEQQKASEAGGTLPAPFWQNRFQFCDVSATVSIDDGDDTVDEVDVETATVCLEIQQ
As to the kind of experiment: Leishmania donovani Ubiquitin Activating Enzyme (LdE1). The conditions noted are these: 30 µM. Also noted: scale not given: direction of the effect not stated beside the values. It is filed as functional.
Turning to `O=C(c1cnccn1)N1CCN(Cc2ccncc2)c2ncccc2C1`, the Percent Effect was found to be 0%.

For `CS(=O)(=O)N1CCCCCC1C1CCN(c2ncccn2)CC1` (centres undefined), the Percent Effect came out at 2.63%.

As for `Cc1noc([C@@H]2CC[C@@H]3[C@@H](CCN3S(=O)(=O)c3cccnc3)O2)n1`, the Percent Effect is 5.41%.

As for `COc1ccc(-c2noc(C(=O)NCCN3CCCCC3)n2)cc1OC`, the Percent Effect was determined as 14.7%.

As to `CNC(=O)[C@H]1C[C@H]2OCC[C@H]2N(Cc2ccc(C)o2)C1`, the Percent Effect came out at 7.79%.

Regarding `N#Cc1ccc(F)c(CN2CCCC2Cn2cccn2)c1` (centres undefined), the Percent Effect is -8.11%.

In the case of `CC(C)CN1CCC(c2nc3c([nH]2)CC(C)(C)CNC3=O)C1` (centres undefined), the Percent Effect turned out to be 8.11%.

For `CSc1cc2c(cc1NC(=O)NCC(C)(C)C(N)=O)OCCO2`, the Percent Effect was determined as 0%.

For the molecule `CC(C)C1CN(C(=O)c2ccc(C(N)=O)cc2)CCS1` (centres undefined), the Percent Effect came to 5.2%.

Consider `Cc1ccc(-c2cc(CNC(=O)N3CCOC(C)C3)on2)cc1` (centres undefined), for which the Percent Effect was 8.11%.

For `Cn1cc(N2CC3(CCN(Cc4cccs4)CC3)OCC2=O)cn1`, the Percent Effect was -2.74%.

Regarding `CCc1noc(C2CCN(C(=O)CCn3nc(C)cc3C)CC2)n1`, the Percent Effect was 18.2%.

On to `NC(=O)COc1cccc(C(=O)N2CCCC(n3ccnc3)C2)c1` (centres undefined), for which the Percent Effect is 0%.

With `CCCc1cc(C(=O)N(C)Cc2cccc3ncccc23)n(C)n1`, the Percent Effect turned out to be 15.6%.

As to `CCOCC1CN(Cc2ccoc2)Cc2nn(CC3CC3)cc21` (centres undefined), the Percent Effect is -2.7%.

For the molecule `Cn1nc(C2CCCN(Cc3ccsc3)C2)c2nccnc21` (centres undefined), the Percent Effect is 9.46%.

With `CCS(=O)(=O)N1CCOC2(CCCN(c3ccc(C)nn3)C2)C1` (centres undefined), the Percent Effect was 2.67%.

In the case of `CCN(CCC(F)(F)F)C(=O)Nc1cccc(N2CCOCC2)c1`, the Percent Effect is 5.41%.

For `Cc1nn(C)cc1CN1CCC(C2Nc3ccccc3S(=O)(=O)N2)CC1` (centres undefined), the Percent Effect worked out at 6.76%.

Turning to `COCCCNC(=O)CN1CCCC1c1c(C)nn(C)c1Cl` (centres undefined), the Percent Effect turned out to be 8.86%.

For the molecule `Cc1ccccc1CN1CCN(CC(=O)Nc2cccnc2)CC1`, the Percent Effect stood at 15.6%.

For the molecule `CS(=O)(=O)N1CCOCC2(CN(Cc3ccsc3)CCO2)C1` (centres undefined), the Percent Effect worked out at 5.48%.

With `c1cncc(COCc2nnc3n2CCN(Cc2ccoc2)C3)c1`, the Percent Effect amounted to 18.2%.

Regarding `CCN1C(=O)CCC12CCCN(Cc1nccs1)CC2` (centres undefined), the Percent Effect was 8%.

With `O=C(Nc1cnn(CCN2CCOCC2)c1)c1cc(F)ccc1F`, the Percent Effect was 7.89%.

In the case of `O=C(N[C@@H]1CN(Cc2ccc3c(c2)OCO3)[C@@H]2CCCO[C@@H]21)C1CC1`, the Percent Effect was 0%.

Regarding `Cc1noc(Cl)c1CCC(=O)N1CCC(CC(N)=O)CC1`, the Percent Effect worked out at 18.4%.

For the molecule `c1ncn(CC2CCCCN2Cc2noc(C3CC3)n2)n1` (centres undefined), the Percent Effect was 15.8%.

As for `Cc1ccc(CNS(=O)(=O)CC2=NC(=O)n3cccc3C2=O)cc1`, the Percent Effect is -9.33%.
